Screening data as filed in PubChem BioAssay.
Shown are actives, neighbours in structure and some others; about 2.8% of the full set was active somewhere.
PME-1 inh – blocks human protein phosphatase methylesterase 1; recombinant PME-1, FP-Rh probe fluorescence polarization; AID 2130; inhibition, % at 5.9 µM; 0.53% of 320,000 active; Q9Y570;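 active = inhibition above the campaign mean of all compounds plus 3 SD, cut at about 26% in these data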;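 also: competitive labeling of PME-1 active site by serine hydrolase directed probe; 0% = PME-1 with DMSO and 100% = wells lacking PME-1 enzyme; inhibitors block probe labeling so polarization falls and inhibition rises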
PAFAH2 FP inh – inhibitors of human PAFAH2; inhibition, % at 3.39 µM; recombinant PAFAH2, FP-rhodamine activity probe, fluorescence polarization; 0.99% of 340,000 active; Q99487; AID 492956;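 active = inhibition above the mean over all tested compounds plus 3 SD, cut at about 30% in these data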;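 also: inhibitors block probe labeling of enzyme so polarization drops; 0% = enzyme with DMSO and 100% = wells lacking PAFAH2 protein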
pPAFAH FP inh – inhibitors of human plasma PAF acetylhydrolase (pPAFAH). Q13093. recombinant pPAFAH, FP-rhodamine probe fluorescence polarization. inhibition, % at 3.39 µM. 1.5% of 330,000 active;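 active = inhibition above the mean inhibition across the screen plus 3 SD, cut at about 25% in these data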;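 also: inhibitors block binding of the rhodamine activity-based probe so polarization drops; 0% = enzyme with DMSO and 100% = wells lacking pPAFAH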
PAFAH1B3 inh – inhibitors of human PAFAH1B3. recombinant PAFAH1B3, FP-rhodamine probe, fluorescence polarization. Q15102. inhibition, % at 3.39 µM. 0.28% of 340,000 active;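 active = inhibition above the screen-wide average of all tested compounds plus 3 SD, cut at about 25% in these data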;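 also: 0% = enzyme with DMSO only and 100% = wells lacking PAFAH1B3 protein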
Target sequence (Q15102 whole entry, looked up): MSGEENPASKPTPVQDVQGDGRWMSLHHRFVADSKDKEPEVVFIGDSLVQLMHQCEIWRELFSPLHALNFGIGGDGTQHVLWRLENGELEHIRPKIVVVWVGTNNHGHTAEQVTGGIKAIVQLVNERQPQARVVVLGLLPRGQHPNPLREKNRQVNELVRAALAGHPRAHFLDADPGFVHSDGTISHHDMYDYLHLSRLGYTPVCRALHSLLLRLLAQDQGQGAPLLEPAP
PAFAH1B2 FP inh – PAFAH1B2 (human) inhibition; P68402; recombinant PAFAH1B2, FP-rhodamine activity probe, fluorescence polarization; inhibition, % at 3.39 µM; 1.2% of 340,000 active;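 active = inhibition above the mean of all tested compounds plus 3 SD, cut at about 24% in these data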;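 also: 0% = enzyme with DMSO and 100% = wells lacking PAFAH1B2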
Target sequence (P68402 whole entry, looked up): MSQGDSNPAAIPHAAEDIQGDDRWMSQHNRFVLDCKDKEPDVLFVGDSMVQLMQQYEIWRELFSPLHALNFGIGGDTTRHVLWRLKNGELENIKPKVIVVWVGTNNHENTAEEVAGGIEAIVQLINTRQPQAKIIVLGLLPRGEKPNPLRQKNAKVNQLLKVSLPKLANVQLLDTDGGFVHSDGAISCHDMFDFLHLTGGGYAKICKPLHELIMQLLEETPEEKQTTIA
Fam108B inh – blocks mouse Fam108B hydrolase in RBBP9 counter-screen | recombinant Fam108B, FP-Rh probe fluorescence polarization | inhibition, % at 9.51 µM | 0.33% of 300,000 active | AID 1947;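 active = inhibition above the screen mean inhibition plus 3 SD, computed separately per campaign, cut at about 18% in these data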;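 also: inhibitors lower polarization as less probe binds the enzyme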
Fam108b confirm – confirmation of mouse Fam108b serine hydrolase inhibitors; inhibition, % at 9.51 µM; shares compounds with Fam108B inh; 44% of 930 active; recombinant Fam108b, FP-Rh probe fluorescence polarization;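 active = inhibition above a limit from the primary screen, the mean over all compounds plus 3 SD, cut at about 19% in these data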;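 also: 0% = median of active Fam108b wells and 100% = catalytically dead S170A mutant; inhibitors free the probe so polarization falls as inhibition rises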
Fam108b inh – inhibits mouse Fam108b in gel-based ABPP. shares compounds with Fam108B inh. recombinant Fam108b, fluorophosphonate probe. inhibition, % at 20 µM. 44% of 260 active. AID 588649; in the data active = inhibition above about 40%
Active calls of the source: *; x = no result shown.

SMILES | PME-1 inh | PAFAH2 FP inh | pPAFAH FP inh | PAFAH1B3 inh | PAFAH1B2 FP inh | Fam108B inh | Fam108b confirm | others
Cc1cccc(C)c1Nc1ncnc2ccccc12 | 2 | -2 | -6 | 8 | 5 | 1 | x
CCOc1ccccc1OCC(=O)Nc1cc(C)on1 | x | 2 | 5 | 6 | 3 | x | x
Nc1ccc(O)cc1 | 50* | x | 38* | x | x | 64* | 7
CCN1CCN(c2ccc(NC(=O)c3cc(S(=O)(=O)N4CCCC4)ccc3Cl)cc2)CC1 | -19 | -13 | -2 | -4 | -7 | x | x
O=C/C=C/c1c(-c2ccccc2)cc2oc3ccccc3cc1-2 | 6 | 17 | 23 | 7 | 3 | 27* | -12
Oc1c(Br)cc(Br)cc1/C=N/n1c(-c2ccccc2)n[nH]c1=S | -3 | -1 | 7 | 7 | 7 | -2 | x
O=C1C2=C(Nc3ccccc3SC2c2ccco2)c2ccccc21 (centres undefined) | 29* | 12 | 15 | 11 | 4 | 31* | 9
O=C(O)C(S)C(S)C(=O)O (centres undefined) | -4 | 13 | 12 | 10 | -1 | 21* | 13
O=C(c1cc2cc(F)ccc2[nH]1)N1CCCC(Nc2ccc(F)cc2)C1 (centres undefined) | 0 | 5 | 5 | 0 | 9 | 7 | x
O=C1C=C(N2CCOCC2)c2ccccc2C1=O | 28* | 47* | 9 | 77* | 21 | 58* | 66* | Fam108b inh=20
COc1cc(Br)c(C(=O)c2nccc3cc(OC)c(OC)cc23)cc1OC | 22 | 40* | 14 | 67* | 20 | 63* | 62* | Fam108b inh=0
Cc1cc(C)nc(SCc2ccc(C(=O)N/N=C/c3cccc(O)c3O)cc2)n1 | 26* | 0 | 32* | 37* | 21 | 50* | 82*
COC(=O)C1=C(C)N(C)C(=O)NC1c1cc2c(cc1[N+](=O)[O-])OCO2 (centres undefined) | 1 | -14 | 16 | 5 | 15 | 7 | x
COC(=O)c1sc(NC(=S)NC(=O)c2cccc(Br)c2)nc1C | -5 | 9 | 4 | 7 | 2 | 3 | x
COCCOc1ccc(C(F)(F)F)cc1NC(=O)COC(=O)C12CC3CC(CC(O)(C3)C1)C2 | -1 | 3 | 3 | 8 | 10 | 2 | x
N#C/C(=N\Nc1ccc(S(=O)(=O)N2CCc3ccccc32)cc1)C(N)=S | 12 | 24 | 24 | 14 | 26* | 22* | 27*
CC(NC(=O)c1c(Cl)cnn1C)C1CCCO1 (centres undefined) | 4 | 0 | 3 | 8 | 4 | 1 | x
COc1ccc(CNC(=O)CSc2nc(SC)ns2)cc1 | 1 | 3 | 5 | -3 | 5 | -3 | x
Cc1cccc(C(=O)NCC(=O)NC(C)CCc2ccccc2)c1 (centres undefined) | 3 | 1 | 2 | 13 | 3 | -1 | x
O=C(N/N=C/c1c(O)ccc2ccccc12)c1cccc(C(F)(F)F)c1 | 15 | 10 | 30* | 13 | 12 | 19* | 9
CCC(C)(C)NC(=O)c1ccc2c(c1)N(CC(=O)NC1CCCC1)C(=O)C(C)(C)O2 | 0 | 5 | 5 | 15 | 6 | 5 | x
Cc1ccc(NS(=O)(=O)c2cc([N+](=O)[O-])ccc2NNC(=S)Nc2cc(C)ccc2C)c(C)c1 | 23 | 17 | 23 | 3 | 2 | 27* | -16
COc1ccc(C=NNC(=O)c2cc(O)c(O)c(O)c2)cc1COc1ccc(C(=O)OCC(C)C)cc1 | x | x | x | x | x | x | x | Fam108b inh=30
O=C(NCCC(=O)N1CCC2(CC1)NCCc1[nH]cnc12)c1ccc(Br)cc1 | -6 | -4 | -1 | 0 | 3 | 2 | x
O=C(COC(=O)/C=C/c1ccc(F)cc1)NCc1ccc2c(c1)OCO2 | x | 4 | 4 | 1 | 5 | x | x
Cc1nn(C)cc1S(=O)(=O)N1CCN(Cc2cccc(Cl)c2)CC1 | -2 | 0 | 9 | 5 | 7 | 0 | x
COc1ccc(C2Nc3cccc4cccc(c34)N2)cc1Br | 32* | -8 | 11 | 16 | 8 | 37* | 6
